Experiment [1] can be described thus: qHTS assay to identify small molecule agonists of the peroxisome proliferator-activated receptor delta (PPARd) signaling pathway - cell viability counter screen (AID 743211). Further: nearly all actives have a fitted effect of over 55% in size. Further: potency means the concentration at half of the fitted maximal effect. In outline:
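Counter screen for cytotoxicity run in parallel with the PPARd reporter screen. Beta-lactamase reporter HEK293H cells exposed to compounds 17 h; ATP-based CellTiter-Glo luminescence quantified viability.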
For orientation: qHTS replaces the single test concentration by a dilution series.

Experiment [2] in a line: qHTS assay to identify small molecule agonists of the farnesoid-X-receptor (FXR) signaling pathway - cell viability counter screen (AID 743218). Further: nearly all actives have a fitted effect of over 45% in size. Further: potency means the concentration at half of the fitted maximal effect. In outline:
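Viability of FXR-bla HEK 293T cells is measured by ATP-based CellTiter-Glo luminescence following 16 h compound treatment at 37 C and a prior 2 h room-temperature beta-lactamase substrate step.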

Experiment [3] can be described thus: qHTS assay to identify small molecule antagonists of the farnesoid-X-receptor (FXR) signaling pathway - cell viability counter screen (AID 743221; active means well fitted cell-killing curve with a large enough effect in the repeat runs, not every such curve was filed as active; further: nearly all actives have a fitted effect of over 50% in size; further: potency means the concentration at half of the fitted maximal effect). In outline: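 Multiplexed counter screen: viability of FXR-bla HEK 293T cells under agonist stimulation by chenodeoxycholic acid (50 uM, final) and test compound for 16 h at 37 C, measured by CellTiter-Glo luminescence in the reporter wells.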

A short description of experiment [4]: qHTS assay to identify small molecule agonists of the vitamin D receptor (VDR) signaling pathway - cell viability counter screen (AID 743224). Further: series mostly up to about 63 µM; nearly all actives have a fitted effect of over 50% in size. In a few lines: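 Compounds were pin-transferred onto VDR-bla cells plated 4 h earlier; following 16 h incubation at 37C, cell viability was quantified by CellTiter-Glo luminescence after 30 min at room temperature.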

A short description of experiment [5]: qHTS assay to identify small molecule agonists of the NFkB signaling pathway - cell viability counter screen (AID 1159515; calls by dose curve; further: nearly all actives have a fitted effect of over 55% in size; further: potency means the concentration at half of the fitted maximal effect). In outline: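 Parallel cytotoxicity counter screen in ME-180 cells carrying an NFkB-response-element beta-lactamase reporter, 2,000 cells/well. Compound exposure lasted 5 hr at 37 C, 5% CO2. Cell viability was quantified by CellTiter-Glo luminescence.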

Experiment [6] is described as follows: qHTS assay to identify small molecule agonists of the endoplasmic reticulum stress response signaling pathway (AID 1159516; active means well fitted activation curve with a large enough effect in the signal ratio in the repeat runs, not every such curve was filed as active; the % refers to the signal ratio). In outline:
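Using a HeLa line with an ESRE-driven beta-lactamase gene, agonist activity was measured by FRET substrate fluorescence (460 and 530 nm emission) after cells were treated with compounds for 5 hr at 37 C and 5% CO2.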

A short description of experiment [7]: qHTS assay to identify small molecule agonists of the endoplasmic reticulum stress response signaling pathway - cell viability counter screen (AID 1159517; calls by dose curve;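 further: HeLa cells carrying an ER stress response element beta-lactamase reporter; series mostly up to about 61 µM; nearly all actives have a fitted effect of over 50% in size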). In a few lines: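 ESRE-bla HeLa cells (1,500/well) were plated overnight at 37 C and exposed to compounds for 5 hr. After the 2 hr beta-lactamase substrate read, CellTiter-Glo went into the same wells, and luminescence was read after 30 min at room temperature.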

A short description of experiment [8]: qHTS assay to identify small molecule antagonists of the retinoid-related orphan receptor gamma (ROR-gamma) signaling pathway - cell viability counter screen (AID 1159520). Further: nearly all actives have a fitted effect of over 50% in size. Further: potency means the concentration at half of the fitted maximal effect. In outline: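 Cytotoxicity was read from cellular ATP (CellTiter-Glo luminescence) after 16 hr at 37 C with 1 uM doxycycline induction. The inducer was added 2 hr after compound transfer to Tet-on ROR gamma CHO cells.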

Experiment [9] addresses Nuclear receptor ROR-gamma (Homo sapiens) (UniProt P51449). The experiment in a line: qHTS assay to identify small molecule antagonists of the retinoid-related orphan receptor gamma (ROR-gamma) signaling pathway (AID 1159521; further: nearly all actives have a fitted effect of over 50% in size; further: potency means the concentration at half of the fitted maximal effect). In a few lines:
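Cells were plated, rested 4 h at 37 C, exposed to compounds for 2 h, then given 1 uM final doxycycline hyclate to induce RORγ expression. After 16 h, ONE-Glo luminescence from the ROR response element reporter was measured.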

The nature of experiment [10]: qHTS assay to identify small molecule agonists of the AP-1 signaling pathway - cell viability counter screen (AID 1159525; calls by dose curve; further: nearly all actives have a fitted effect of over 55% in size; further: potency means the concentration at half of the fitted maximal effect). In a few lines: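 Intracellular ATP by Cell Titer Glo luminescence (30 min, RT) in the same ME-180 AP-1-bla wells after the 5 h compound exposure at 37 °C. Normalised to tetra n-octyl ammonium bromide and DMSO controls.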
The nature of experiment [11]: qHTS assay to identify small molecule agonists of the AP-1 signaling pathway (AID 1159526; calls by dose curve).
The target in experiment [12] is Peroxisome proliferator-activated receptor delta (Homo sapiens) (UniProt Q03181). The experiment in a line: qHTS assay to identify small molecule agonists of the peroxisome proliferator-activated receptor delta (PPARd) signaling pathway (AID 743212; calls by dose curve;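 further: HEK293H cells with PPARd UAS beta-lactamase reporter GeneBLAzer system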). In a few lines:
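Beta-lactamase reporter readout: a ratiometric FRET signal from the LiveBLAzer substrate after 2 h at room temperature. Compound exposure at 37 °C in PPARδ-bla HEK293H cells driven by an upstream activator sequence.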

Experiment [13] is described as follows: qHTS assay to identify small molecule antagonists of the peroxisome proliferator-activated receptor delta (PPARd) signaling pathway - cell viability counter screen (AID 743213). Further: nearly all actives have a fitted effect of over 50% in size. Further: potency means the concentration at half of the fitted maximal effect. In a few lines:
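HEK293H cells with the PPARd UAS-bla reporter, co-treated 17 h at 37 C with compounds and L165041 (300 nM final), were lysed with CellTiter-Glo. Luminescence indicated viable cell content.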

Experiment [14] concerns the target Peroxisome proliferator-activated receptor delta (Homo sapiens) (UniProt Q03181). Kind of experiment: qHTS assay to identify small molecule antagonists of the peroxisome proliferator-activated receptor delta (PPARd) signaling pathway (AID 743215; active means well fitted inhibition curve with a large enough effect in the signal ratio in the repeat runs, not every such curve was filed as active; the % refers to the signal ratio;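 further: cells stimulated with agonist L165041 at 300 nM final during compound exposure; series mostly up to about 62 µM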). In a few lines: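 Plated HEK293H PPARd-bla cells rested 5 h at 37 C and 5% CO2. Compound, then agonist L165041 at 300 nM final, was added; 17 h at 37 C followed. Substrate loading, 2 h room temperature, fluorescence measured.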

In experiment [15] the target is Vitamin D3 receptor (Homo sapiens) (UniProt P11473). Kind of experiment: qHTS assay to identify small molecule agonists of the vitamin D receptor (VDR) signaling pathway (AID 743222; calls by dose curve). In a few lines: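 Fluorescence from cleaved LiveBLAzer B/G FRET substrate served as readout. VDR-bla cells had been treated 16 h at 37C with test compounds in DMSO, following a 4 h settling period, and substrate was loaded for 2 h at RT.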

Experiment [16] shares this target. The experiment in a line: qHTS assay to identify small molecule antagonists of the vitamin D receptor (VDR) signaling pathway (AID 743223; active means well fitted inhibition curve with a large enough effect in the signal ratio in the repeat runs, not every such curve was filed as active; the % refers to the signal ratio). In a few lines: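 Cells carrying a VDR-driven beta-lactamase reporter (VDR-bla) were co-treated with compound and 3 nM final 1alpha,25-dihydroxyvitamin D3 for 16 h at 37C; reporter activity was measured as FRET substrate fluorescence after 2 h at room temperature.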

The nature of experiment [17]: qHTS assay to identify small molecule antagonists of the vitamin D receptor (VDR) signaling pathway - cell viability counter screen (AID 743225). Further: nearly all actives have a fitted effect of over 50% in size. Further: potency means the concentration at half of the fitted maximal effect. In outline: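 HEK293T VDR-bla; cpd + 1a,25-(OH)2D3 3 nM final, 16 h 37C/5% CO2; B/G FRET substrate 2 h RT; then CellTiter-Glo 30 min RT, luminescence.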
In experiment [18] the target is Retinoic acid receptor RXR-alpha (Homo sapiens) (UniProt P19793). Kind of experiment: qHTS assay to identify small molecule agonists of the RXR signaling pathway (AID 1159527; calls by dose curve; further: nearly all actives have a fitted effect of over 35% in size). In outline:
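Cells plated at 2,000/well, rested 5 hr at 37 C, pin-dosed with DMSO compound solutions, incubated 16 hr, then loaded with B/G FRET substrate for 2 hr at RT before dual-emission fluorescence reading.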

Experiment [19] has as its target Bile acid receptor (Homo sapiens) (UniProt Q96RI1). Kind of experiment: qHTS assay to identify small molecule agonists of the farnesoid-X-receptor (FXR) signaling pathway (AID 743220; active means well fitted activation curve with a large enough effect in the signal ratio in the repeat runs, not every such curve was filed as active; the % refers to the signal ratio). In a few lines: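 FXR-UAS-bla HEK 293T cells carrying a UAS-driven beta-lactamase reporter were plated for 5 h at 37C/5% CO2, then exposed to DMSO-dissolved Tox21 10K compounds for 16 h at 37C. A LiveBLAzer B/G FRET substrate was loaded for 2 h at room temperature before fluorescence reading.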

Inconclusive results are not listed. Values without a mark were called inactive. Activity calls are given as the source filed them. Unless noted, the call rests on the fitted dose curve; in most records, active means well fitted curve in the direction sought with a large enough effect in the repeat runs; inconclusive means weak or mixed curves; inactive means no such curve, though single readings can be large; an effect the other way counts as inactive or inconclusive.

Chain of Vitamin D3 receptor (Homo sapiens) (P11473 whole entry, looked up): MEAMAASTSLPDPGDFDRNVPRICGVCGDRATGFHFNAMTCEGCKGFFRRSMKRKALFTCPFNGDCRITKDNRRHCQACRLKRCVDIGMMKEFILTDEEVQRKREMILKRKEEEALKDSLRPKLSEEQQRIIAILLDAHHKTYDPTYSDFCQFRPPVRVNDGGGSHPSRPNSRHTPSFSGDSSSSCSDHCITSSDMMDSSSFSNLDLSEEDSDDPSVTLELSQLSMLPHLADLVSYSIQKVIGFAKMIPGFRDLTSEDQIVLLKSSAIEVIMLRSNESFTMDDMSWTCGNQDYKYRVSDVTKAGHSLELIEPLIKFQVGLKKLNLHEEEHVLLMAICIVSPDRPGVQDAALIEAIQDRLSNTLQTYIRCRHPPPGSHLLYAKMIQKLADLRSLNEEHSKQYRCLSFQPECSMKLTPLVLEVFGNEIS
Chain of Peroxisome proliferator-activated receptor delta (Homo sapiens) (Q03181 whole entry, looked up): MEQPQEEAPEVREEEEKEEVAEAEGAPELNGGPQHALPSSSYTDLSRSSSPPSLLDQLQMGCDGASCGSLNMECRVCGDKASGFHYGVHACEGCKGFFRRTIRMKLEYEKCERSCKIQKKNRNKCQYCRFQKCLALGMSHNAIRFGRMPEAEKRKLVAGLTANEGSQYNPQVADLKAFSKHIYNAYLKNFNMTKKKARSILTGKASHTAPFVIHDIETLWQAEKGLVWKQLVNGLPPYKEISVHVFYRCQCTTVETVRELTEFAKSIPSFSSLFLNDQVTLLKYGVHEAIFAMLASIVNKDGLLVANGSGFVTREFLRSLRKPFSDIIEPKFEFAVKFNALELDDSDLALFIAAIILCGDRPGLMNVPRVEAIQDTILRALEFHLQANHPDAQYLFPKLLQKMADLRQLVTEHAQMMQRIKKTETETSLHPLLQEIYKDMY
Chain of Retinoic acid receptor RXR-alpha (Homo sapiens) (P19793 whole entry, looked up): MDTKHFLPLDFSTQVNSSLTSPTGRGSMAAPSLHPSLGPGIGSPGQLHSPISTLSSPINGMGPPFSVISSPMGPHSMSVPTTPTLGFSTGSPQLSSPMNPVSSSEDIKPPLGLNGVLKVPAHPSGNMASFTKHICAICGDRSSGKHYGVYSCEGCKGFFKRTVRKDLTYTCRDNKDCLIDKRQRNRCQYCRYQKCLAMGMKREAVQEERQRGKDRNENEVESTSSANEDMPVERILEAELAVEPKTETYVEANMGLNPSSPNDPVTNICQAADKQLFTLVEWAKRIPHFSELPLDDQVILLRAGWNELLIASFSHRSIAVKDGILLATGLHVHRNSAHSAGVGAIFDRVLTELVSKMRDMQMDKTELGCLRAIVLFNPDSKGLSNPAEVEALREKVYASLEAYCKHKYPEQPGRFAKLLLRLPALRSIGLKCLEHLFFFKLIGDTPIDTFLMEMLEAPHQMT
Chain of Bile acid receptor (Homo sapiens) (Q96RI1 whole entry, looked up): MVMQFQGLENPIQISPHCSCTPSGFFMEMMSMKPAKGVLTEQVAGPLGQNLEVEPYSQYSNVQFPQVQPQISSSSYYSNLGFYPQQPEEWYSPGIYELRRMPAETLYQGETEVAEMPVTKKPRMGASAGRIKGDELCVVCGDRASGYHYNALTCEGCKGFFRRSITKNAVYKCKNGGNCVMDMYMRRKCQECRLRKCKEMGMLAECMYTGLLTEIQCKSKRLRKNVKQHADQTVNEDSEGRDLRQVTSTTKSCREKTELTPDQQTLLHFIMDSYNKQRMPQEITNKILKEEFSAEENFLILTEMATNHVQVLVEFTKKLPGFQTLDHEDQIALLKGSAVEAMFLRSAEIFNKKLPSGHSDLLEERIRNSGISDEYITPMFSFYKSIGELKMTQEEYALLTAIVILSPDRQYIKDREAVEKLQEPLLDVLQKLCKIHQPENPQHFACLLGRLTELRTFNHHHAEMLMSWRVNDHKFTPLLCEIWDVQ

For the compound `C[C@H](CCC(=O)O)[C@H]1CC[C@H]2[C@@H]3[C@H](O)C[C@@H]4C[C@H](O)CC[C@]4(C)[C@H]3CC[C@]12C`, the Potency entry in experiment [1], in experiment [2], in experiment [3], in [4], in [5] and in [6] was “inactive” in each case. Further, the Potency result in [8], in experiment [9], in experiment [10] and in experiment [11] was “inactive” each time. The compound was called inactive in experiment [7].
Regarding `CC(=O)N(O)CCCCCNC(=O)CCC(=O)N(O)CCCCCNC(=O)CCC(=O)N(O)CCCCCN`, the Potency result in experiment [1], in experiment [13], in experiment [3], in experiment [16], in experiment [4] and in experiment [17] was “inactive” in each case. In addition, the Potency entry in experiment [5], in experiment [6], in [8], in [9], in experiment [10] and in experiment [18] was “inactive” throughout. The compound was classed as inactive in experiment [12], in experiment [14], in experiment [15] and in experiment [7].
Consider `CCCCCCOC(=O)CCC`, for which the Potency entry in [1], in experiment [13], in [2], in experiment [3], in [4] and in experiment [17] was “inactive” each time. Also, the Potency result in experiment [5], in [6], in [8], in [9], in [10] and in [18] was “inactive” throughout. In addition, the call in experiment [12], in [14], in experiment [19], in experiment [15] and in experiment [7] was inactive.
`OC(CCN1CCCCC1)(c1ccccc1)C1CCCCC1` (stereo not drawn): the Potency entry in [1], in [2], in experiment [4], in [17], in experiment [5] and in experiment [6] was “inactive” in each case. The Potency result in [8], in experiment [9] and in [10] was “inactive” throughout. In addition, the compound was classed as inactive in experiment [12], in experiment [14] and in experiment [7].
In the case of `Cc1ccc(C)o1`, the Potency entry in [1], in experiment [13], in experiment [2], in [3], in [16] and in [4] was “inactive” in each case. The Potency result in experiment [17], in experiment [5], in [6], in experiment [8], in [9] and in [11] was “inactive” throughout. Also, the call in experiment [14], in experiment [19], in experiment [15] and in [7] was inactive.
With `NC(N)=NN=C(/C=C/c1ccc([N+](=O)[O-])o1)/C=C/c1ccc([N+](=O)[O-])o1`, the Potency was 9.44 µM (active) in experiment [1]; 9.44 µM (active) in experiment [13]; 10.6 µM (active) in experiment [2]; 23.7 µM (active) in experiment [3]; 10.7 µM (active) in experiment [17]; 13.4 µM (active) in experiment [5]. The Potency is 2.11 µM (active) in [8], 7.5 µM (active) in [9] and 21.3 µM (active) in experiment [10]. Also, the Potency result in experiment [6] is “inactive”. Also, the call in experiment [7] was inactive.

Source of the values: PubChem BioAssay (Tox21).
